# Measured values as given in PubChem BioAssay (NCATS).
# Where “and” joins values, the source holds several entries; their conditions need not be identical. Equal values may be shown once. Records with an inconclusive call do not appear. Where a call stands in place of a potency, no number is given. Calls of active or inactive are those of the source. Unless noted, calls come from the whole dose curve.
# Assays:
# [1] = qHTS for Inhibitors of the Functional Ribonucleoprotein Complex (vRNP) of Lassa (LASV) Arenavirus: LASV Primary Screen - GLuc reporter signal (AID 1347082; calls by dose curve; tested in HEK293 reporter line; note: nearly all actives have a fitted effect of over 60% in size; note: potency is the fitted concentration of half-maximal effect)
# [2] = qHTS for Inhibitors of the Functional Ribonucleoprotein Complex (vRNP) of Lassa (LASV) Arenavirus: Viability assay - alamar blue signal for LASV Primary Screen (AID 1347083; calls by dose curve; tested in HEK293 reporter line; note: nearly all actives have a fitted effect of over 80% in size; note: potency is the fitted concentration of half-maximal effect)
# [3] = molecular target: Nucleoprotein (Lymphocytic choriomeningitis virus (strain Armstrong)) (UniProt P09992); assay: qHTS for Inhibitors of the Functional Ribonucleoprotein Complex (vRNP) of Lymphocytic Choriomeningitis Arenaviruses (LCMV): LCMV Primary Screen - GLuc reporter signal (AID 1347086); note: nearly all actives have a fitted effect of over 70% in size; note: potency is the fitted concentration of half-maximal effect
# [4] = Confirmatory qHTS to identify inhibitors of SARS-CoV-2 cell entry (AID 1645844); note: potency is the fitted concentration of half-maximal effect; nearly all actives have a fitted effect of over 45% in size
# In short: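 HEK293-ACE2 cells (Expi293F stably expressing human ACE2) were pretreated with compounds for 1 hr at 37C, then infected with MLV-based particles carrying Wuhan-Hu-1 spike (C-terminal 19-aa truncation). Luciferase luminescence read after 48 hr; normalized to spike PP (100%) and bald PP (0%).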
# [5] = Cytotoxicity counterscreen for inhibitors of SARS-CoV-2 cell entry (AID 1645845); note: nearly all actives have a fitted effect of over 50% in size
# In short: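 Expi293F/hACE2 cells seeded overnight; cpd pin-transferred in DMSO, 1 h preincubation, + media, 48 h 37 C 5% CO2; ATPLite 1step luminescence; normalized to cells and no cells.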
# [6] = VSVG counterscreen qHTS to identify inhibitors of SARS-CoV-2 cell entry (AID 1645847); note: potency is the fitted concentration of half-maximal effect; nearly all actives have a fitted effect of over 65% in size
# In short: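 Entry of VSV-G pseudotyped particles into human ACE2-expressing HEK293 cells was measured by luciferase luminescence 48 h after infection, with compound added 1 h beforehand.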
# CRL-7250 = normal cell line; assay: qHTS assay to identify novel small-molecules to repurpose for Merkel cell carcinoma treatment (AID 1296009; active = well fitted inhibition curve with a large enough effect; note: nearly all actives have a fitted effect of over 60% in size); settings: MCC and control cell lines, CellTiter-Glo viability, 72 h; series mostly up to 92 µM
# In short: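 qHTS format: cells treated with library compounds in DMSO across 8 (NPC) or 11 (MIPE) concentrations. Readout after 72 hr at 37 degree celsius was CellTiter-Glo luminescence.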
# [7] = Confirmatory qHTS for activators (rescue) of SARS-CoV-2 Cytopathic Effect (CPE) (AID 1508606); note: potency is the fitted concentration of half-maximal effect; nearly all actives have a fitted effect of over 70% in size
# [8] = qHTS for Inhibitors of the Functional Ribonucleoprotein Complex (vRNP) of Lymphocytic Choriomeningitis Arenaviruses (LCMV): Viability assay - alamar blue signal for LCMV Primary Screen (AID 1347085; calls by dose curve; tested in HEK293 reporter line; note: nearly all actives have a fitted effect of over 80% in size; note: potency is the fitted concentration of half-maximal effect)
# [9] = Primary qHTS to identify inhibitors of SARS-CoV-2 cell entry (AID 1645846); settings: activity change, negative = inhibition: at 57.1 µM (top of the series) unless noted; note: nearly all actives have a fitted effect of over 45% in size; note: potency is the fitted concentration of half-maximal effect
# In short: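 Using luciferase-reporting pseudoviruses carrying Wuhan-Hu-1 spike, the screen tracks entry into stably ACE2-expressing cells over 48 hr. Activity is expressed relative to spike particles versus particles lacking any fusion protein.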
# [10] = Primary qHTS for inhibitors of SARS-S pseudo-typed particle cell entry (AID 1479145); note: nearly all actives have a fitted effect of over 45% in size
# [11] = Primary qHTS for Huh7 cytotoxicity: counterscreen for inhibitors of MERS-S pseudotyped particle cell entry (AID 1479147); settings: outcome: dose series up to 57.1 µM unless noted
# [12] = Primary qHTS for inhibitors of MERS-S pseudo-typed particle cell entry (AID 1479149); note: nearly all actives have a fitted effect of over 60% in size
# [13] = Primary qHTS for Vero E6 cytotoxicity: counterscreen for inhibitors of SARS-S pseudo-typed particle cell entry (AID 1479150); settings: outcome: dose series up to 57.1 µM unless noted
# [14] = molecular target: Bile acid receptor (Homo sapiens) (UniProt Q96RI1); assay: qHTS assay for small molecule agonists of farnesoid X receptor signaling (AID 588527); settings: HEK293T FXR-UAS-bla, beta-lactamase ratio, 16 h; activation: stronger effect = higher value
# In short: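 FXR-UAS-bla HEK293T cells (10% dialyzed FBS) preincubated 5-7 h at 37 C, then compounds at up to 92 uM for 16 h at 37 C. CCF4 beta-lactamase read-out after 2 h RT. Normalized to chenodeoxycholic acid (100 uM) and DMSO; Hill fit gave EC50 and efficacy.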
# Nucleoprotein (Lymphocytic choriomeningitis virus (strain Armstrong)), sequence (P09992 whole entry, looked up): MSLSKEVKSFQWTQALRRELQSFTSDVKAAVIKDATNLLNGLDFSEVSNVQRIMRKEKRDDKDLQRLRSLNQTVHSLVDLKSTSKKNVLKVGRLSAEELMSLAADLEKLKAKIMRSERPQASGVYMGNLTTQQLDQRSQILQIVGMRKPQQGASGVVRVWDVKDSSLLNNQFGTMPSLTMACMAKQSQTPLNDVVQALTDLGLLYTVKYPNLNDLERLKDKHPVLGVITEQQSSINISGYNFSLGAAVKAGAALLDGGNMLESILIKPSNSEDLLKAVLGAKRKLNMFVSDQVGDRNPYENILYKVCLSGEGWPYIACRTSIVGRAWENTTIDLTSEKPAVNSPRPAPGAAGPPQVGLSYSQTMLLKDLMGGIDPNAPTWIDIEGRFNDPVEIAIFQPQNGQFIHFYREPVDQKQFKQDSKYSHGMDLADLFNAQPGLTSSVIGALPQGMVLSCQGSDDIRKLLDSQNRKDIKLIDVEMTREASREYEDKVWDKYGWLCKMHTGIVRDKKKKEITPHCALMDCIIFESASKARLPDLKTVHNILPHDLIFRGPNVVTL
# Bile acid receptor (Homo sapiens), sequence (Q96RI1 whole entry, looked up): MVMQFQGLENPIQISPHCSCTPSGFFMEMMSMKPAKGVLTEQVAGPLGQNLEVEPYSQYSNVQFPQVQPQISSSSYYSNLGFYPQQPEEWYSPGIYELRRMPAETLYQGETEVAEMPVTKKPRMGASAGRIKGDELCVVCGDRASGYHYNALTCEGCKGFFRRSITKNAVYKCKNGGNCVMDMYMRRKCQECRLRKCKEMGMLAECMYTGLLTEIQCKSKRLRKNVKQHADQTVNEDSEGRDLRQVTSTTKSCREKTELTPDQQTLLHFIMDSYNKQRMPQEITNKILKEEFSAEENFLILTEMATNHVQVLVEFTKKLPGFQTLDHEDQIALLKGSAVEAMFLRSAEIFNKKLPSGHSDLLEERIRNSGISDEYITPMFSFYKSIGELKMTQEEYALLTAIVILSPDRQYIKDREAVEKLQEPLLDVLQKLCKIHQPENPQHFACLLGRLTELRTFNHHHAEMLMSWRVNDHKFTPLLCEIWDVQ
smiles,measurement,setting,value
O=C(O)c1ccc(Nc2ncc3c(n2)-c2ccc(Cl)cc2C(c2c(F)cccc2F)=NC3)cc1,Potency,[1],inactive
same,Potency,[2],10.9 µM (active)
same,Potency,[3],inactive
same,Potency,[4],0.242 µM (active)
same,Potency,[5],inactive
same,Potency,[6],1.08 µM (active)
same,Potency,CRL-7250,inactive
O=c1cc(-c2cccc3c2Sc2ccccc2S3)oc(N2CCOCC2)c1,Potency,[1],inactive
same,Potency,[3],inactive
same,Potency,[7],3.55 µM (active)
same,Potency,CRL-7250,inactive
OC1CCC(Nc2ncc3nc(Nc4c(F)cc(F)cc4F)n([C@@H]4CCOC4)c3n2)CC1 (stereo partly specified),Potency,[1],inactive
same,Potency,[2],24.3 µM (active)
same,Potency,[8],21.7 µM (active)
same,Potency,[5],inactive
same,Potency,[9],inactive
same,Potency,CRL-7250,inactive
CNC(=O)c1ccc(N2C(=S)N(c3cnc(C#N)c(C(F)(F)F)c3)C(=O)C23CCC3)cc1F,Potency,[1],21.7 µM (active)
same,Potency,[5],inactive
same,"activity change, negative = inhibition",[9],-16.7%
same,Potency,CRL-7250,inactive
CC(C)c1cnn2c(NCc3ccccc3)cc(NCCCCCCN)nc12,Potency,[2],1.93 µM (active)
same,Potency,[8],1.09 µM (active)
same,Potency,[3],1.53 µM (active)
same,Potency,[7],10 µM (active)
same,Potency,[9],22.4 µM (active)
same,Potency,CRL-7250,inactive
COc1ccc([C@@H]2CC(=O)c3c(O)cc(O[C@@H]4O[C@H](CO[C@@H]5O[C@@H](C)[C@H](O)[C@@H](O)[C@@H]5O)[C@@H](O)[C@H](O)[C@@H]4O)cc3O2)cc1O,Potency,[1],inactive
same,Potency,[2],inactive
same,Potency,[3],inactive
same,Potency,[10],inactive
same,outcome,[11],inactive
same,Potency,[12],inactive
same,outcome,[13],inactive
same,Potency,[5],inactive
same,"activity change, negative = inhibition",[9],-5.46%
same,Potency,CRL-7250,inactive
CCC[C@@H](NC(=O)[C@@H]1[C@H]2CCC[C@@H]2CN1C(=O)[C@@H](NC(=O)[C@@H](NC(=O)c1cnccn1)C1CCCCC1)C(C)(C)C)C(=O)C(=O)NC1CC1,Potency,[1],inactive
same,Potency,[2],inactive
same,Potency,[3],inactive
same,Potency,CRL-7250,inactive
Nc1ncnc2c1ncn2[C@@H]1O[C@H](CO)[C@@H](O)[C@@H]1O,Potency,[1],inactive
same,Potency,[2],inactive
same,Potency,[3],inactive
same,Potency,[5],inactive
same,Potency,[9],28.2 µM (active)
same,Potency,CRL-7250,inactive
N#Cc1c(N(CC(=O)O)CC(=O)O)sc(C(=O)O)c1CC(=O)O,Potency,[1],inactive
same,Potency,[2],inactive
same,Potency,[3],inactive
same,"activity change, negative = inhibition",[10],-19.2% [at 0.573 µM] (inactive)
same,outcome,[11],inactive [at 0.573 µM]
same,outcome,[13],inactive [at 0.573 µM]
same,outcome,[5],inactive [at 0.702 µM]
same,outcome,[9],inactive [at 0.702 µM]
same,Potency,CRL-7250,inactive
COc1ccc2c(c1)c(C1=C(c3c[nH]c4ccccc34)C(=O)NC1=O)cn2CCCN(C)C,Potency,[2],0.485 µM (active)
same,Potency,CRL-7250,inactive
Cc1ccc2c(c1)c1c(n2CCc2ccc(C)nc2)CCN(C)C1,Potency,[1],inactive
same,Potency,[3],inactive
same,Potency,CRL-7250,inactive
O=c1c(O)c(-c2ccc(O)cc2)oc2cc(O)cc(O)c12,activation,[14],0.454% (inactive) and 2.54% (inactive)
same,Potency,[1],inactive
same,Potency,[2],inactive
same,Potency,[3],inactive
same,Potency,[5],inactive
same,Potency,CRL-7250,inactive
CCCc1nc(C(C)(C)O)c(C(=O)O)n1Cc1ccc(-c2ccccc2-c2nn[nH]n2)cc1,Potency,[1],inactive
same,Potency,[8],inactive
same,Potency,[3],inactive
same,outcome,[11],inactive
same,Potency,[12],inactive
same,outcome,[13],inactive
same,Potency,[5],inactive
same,"activity change, negative = inhibition",[9],-8.69% and -17.9%
same,Potency,CRL-7250,inactive
